# Only some compounds are listed: those with a hit (about 12% of all), similar ones and a draw of the others.
# Sfp inh = blocks B. subtilis Sfp PPTase activity. Q9F4F7. Biochemical Sfp PPTase activity, qHTS. Potency, µM, without a hit: largest response in the series, negative = inhibition, hits mostly inhibitors. 310,000 tested, 3.5% active;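 note: the enzyme is Sfp with the accession as filed and its product quenches rhodamine fluorescence; 0% = enzyme reaction without inhibitor and -100% = no enzyme wells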
#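 With Hepes-Na pH 7.6 buffer containing 10 mM MgCl2, Sfp (15 nM) modified BHQ-2-YbbR (12.5 uM) using rhodamine-CoA (5 uM). Two reads 30 minutes apart at 525/598 nm yielded each well's rate.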
# JMJD2A Tudor = inhibitors of human JMJD2A Tudor domain. O75164. AlphaScreen JMJD2A-Tudor / H3K4me3 peptide binding. Potency, µM (top dose mostly 114 µM), for inactives: at the top dose activity change, negative = inhibition, actives largely listed as inhibitors. 390,000 tested, 4.4% active; note: % is set by controls: 0 for no effect and ±100 for the full control effect; nearly all actives have a fitted effect of over 50% in size
# Target sequence (O75164 whole entry, looked up, the tested form may be a part): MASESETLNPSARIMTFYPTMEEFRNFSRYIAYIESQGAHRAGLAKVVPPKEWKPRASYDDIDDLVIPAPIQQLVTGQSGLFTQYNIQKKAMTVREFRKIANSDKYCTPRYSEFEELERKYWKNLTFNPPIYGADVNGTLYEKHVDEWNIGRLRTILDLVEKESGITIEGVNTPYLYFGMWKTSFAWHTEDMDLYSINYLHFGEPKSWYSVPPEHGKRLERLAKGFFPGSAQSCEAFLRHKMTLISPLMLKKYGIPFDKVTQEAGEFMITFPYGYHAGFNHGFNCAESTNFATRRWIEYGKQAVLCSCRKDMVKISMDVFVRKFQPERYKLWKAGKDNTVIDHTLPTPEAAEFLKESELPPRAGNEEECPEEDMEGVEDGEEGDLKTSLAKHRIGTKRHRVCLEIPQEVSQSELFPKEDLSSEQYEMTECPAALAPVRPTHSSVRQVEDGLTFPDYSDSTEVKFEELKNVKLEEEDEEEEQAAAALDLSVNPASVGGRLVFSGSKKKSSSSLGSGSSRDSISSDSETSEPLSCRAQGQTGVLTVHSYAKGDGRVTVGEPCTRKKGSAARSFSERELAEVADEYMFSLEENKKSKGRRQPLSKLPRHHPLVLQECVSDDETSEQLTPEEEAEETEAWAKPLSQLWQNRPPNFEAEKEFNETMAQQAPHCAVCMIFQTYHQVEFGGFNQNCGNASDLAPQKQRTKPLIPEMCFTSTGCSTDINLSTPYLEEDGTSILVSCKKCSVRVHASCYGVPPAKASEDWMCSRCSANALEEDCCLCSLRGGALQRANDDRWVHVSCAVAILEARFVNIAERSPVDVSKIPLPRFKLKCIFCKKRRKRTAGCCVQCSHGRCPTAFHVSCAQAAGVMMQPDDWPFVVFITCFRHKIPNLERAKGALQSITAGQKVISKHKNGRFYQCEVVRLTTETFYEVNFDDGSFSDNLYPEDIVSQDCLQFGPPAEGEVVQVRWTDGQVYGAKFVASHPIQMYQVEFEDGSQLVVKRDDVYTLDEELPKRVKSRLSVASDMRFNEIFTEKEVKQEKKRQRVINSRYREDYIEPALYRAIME
# HP1b binding inh = HP1-beta chromodomain-methylated histone interaction inhibition. 390,000 tested, 0.56% active. AID 540317. P83916. Potency, µM (highest dose often 114 µM), for the others: top-dose activity change, negative = inhibition, most hits filed as inhibitors. AlphaScreen HP1-beta / biotin-H3K9me3 peptide binding; note: nearly all actives have a fitted effect of over 70% in size
#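 Compound inhibition of the preformed complex between 50 nM HP1-beta and 50 nM biotinylated H3K9me3 peptide was read by AlphaScreen. Buffer was PBS pH 7.4 with 0.01% Tween-20. Incubations ran 30 min at room temperature, with 10 ug/mL donor/acceptor beads.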
# PLK1 PBD inh = inhibitors of human PLK1 polo-box domain binding | P53350 | Plk1 PBD binding of FITC phosphopeptide, fluorescence polarization | Potency, µM, for inactives: max response, negative = inhibition, hits mostly inhibitors | 360,000 tested, 2.8% active; note: series mostly up to about 57 µM; % is set by controls: 0 for no effect and ±100 for the full control effect; nearly all actives have a fitted effect of over 65% in size
# BAZ2B inh = inhibitors of human BAZ2B bromodomain. 360,000 tested, 4.4% active. Potency, µM (highest dose often 114 µM), inactives show top-dose activity change, negative = inhibition, hits mostly inhibitors. AlphaScreen BAZ2B-H3K14Ac peptide displacement. Q9UIF8; note: % is set by controls: 0 for no effect and ±100 for the full control effect; nearly all actives have a fitted effect of over 60% in size
#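 Multi-concentration screen (max 110 uM) measuring displacement of acetylated histone H3 peptide from BAZ2B by AlphaScreen, using 50 nM protein, 50 nM peptide and 10 ug/mL streptavidin donor plus Ni-chelate acceptor beads.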
# G9a inh = blocks human histone lysine methyltransferase G9a; 350,000 tested, 8.8% active; AID 504332; Q96KQ7; G9a H3K9 monomethylation, AlphaScreen, 2 h; Potency, µM (doses to about 102 µM), inactives show at the top dose activity, negative = inhibition, usual class: inhibitors; note: % is set by controls: 0 for no effect and ±100 for the full control effect; nearly all actives have a fitted effect of over 75% in size
#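 Methyltransferase reactions run at room temperature for 2 h (20 nM enzyme, 500 nM biotin-H3K9 peptide, 20 uM SAM) after a 15 min compound preincubation; product detected by AlphaScreen beads and anti-H3K9me1 antibody.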
# * = called active by the depositor; ? = inconclusive; . = not tested or not shown; ! = repeats disagree; [ ] = dose if it differs, or a comment. Calls come from the whole dose curve; as a rule, active = well fitted curve in the direction sought with a large enough effect; inconclusive = small, poorly fitted or top-dose-only effect, or another doubt; inactive = no such curve, though single readings can be large; an effect the other way counts as inactive or inconclusive. Potency is the fitted concentration of half-maximal effect.
SMILES,Sfp inh,JMJD2A Tudor,HP1b binding inh,PLK1 PBD inh,BAZ2B inh,G9a inh
COc1ccc(/C(=C/Nc2cccc(Br)c2)C(C)=O)cc1OC,7.2%,-19.5%[11.4 µM],?,26.7µM*,?,?
CCOc1ccccc1NC(=O)C(CC)n1c(C(=O)OC)cc2occc21 (centres undefined),.,-22.9%,10.8%,.,?,?
O=C(CN1CCN(c2ccc(O)cc2)CC1)NC(c1ccccc1)c1ccccc1,10µM*,50.1µM*,?,-19.1%,?,7.94µM*
Cc1nc(-c2coc3cc(O)c(C)cc3c2=O)cs1,2.9%,-2.5%,29.1%,-2.1%,10.2%,52.6%[12.7 µM]
Cc1cccc(NC(=O)c2ccc3c(c2)OCCO3)c1,5.0%,-4.2%,-13.6%,-7.6%,-3.3%,3.0%
Cc1ccc(C(=O)OCC(=O)NCc2ccc(F)cc2)o1,.,8.1%,49.8%,4.5%,6.0%,-4.4%[12.7 µM]
COCCOC(=O)C1=C(C)NC(C)=C(C(=O)OCCOC)C1/C=C/c1ccccc1OC,4.3%,-10.3%,20.6%,-3.8%,6.6%,45.6%
Cc1cc(C)n2nc(CCc3nc4nc(C)cc(C)n4n3)nc2n1,8.8%,.,.,.,-4.5%,-5.3%
CCCNC(=O)c1ccc(Cl)cc1Cl,22.3%,10.7%,25.2%[57 µM],-14.2%,4.8%,50.1µM*
COc1ccc(-c2[nH]c(-c3ccccc3)nc2SCC(=O)NCc2ccco2)cc1OC,-6.4%,-22.4%,27.9%,-8.0%,2.6%,-27.8%
CCOC(=O)c1c(-c2ccc(C)cc2)csc1NC(=O)C1CC=CCC1C(=O)O (centres undefined),-14.9%,-33.2%,-18.3%,26.7µM*,2.6%[57.1 µM],?
CCN1CCN(c2ncc3c(n2)CCN(Cc2sccc2C)C3)CC1,.,?,21.3%,.,?,17.8µM*
Cc1ccc(SCC(=O)OCC(=O)N2CCN(C(=O)c3ccco3)CC2)c(C)c1,.,-13.0%,7.8%,-23.5%,0.8%,-2.8%[2.33 µM]
Cc1cccc(C(=O)NNC(=O)C2CCCCC2)c1O,.,.,.,2.7%,.,.
Cc1ccc(NC(=O)CC2SC(=NC3CCCCC3)NC2=O)cc1 (centres undefined),-2.1%,-12.4%[57.1 µM],42.3%,-15.5%,-1.8%,89.1µM*
CC(=O)NNc1nc(-c2ccccc2)cs1,20µM*,?,10.9%,?,-34.8%,?
Cc1cccc(N2CCN(C(=O)CCC(=O)NNc3nc4ccccc4c4nc(C)nn34)CC2C)c1 (centres undefined),.,-6.7%,42.5%,.,?,1.9%[59 µM]
CNc1cccc2c1C(=O)c1ccccc1C2=O,10.9%,2.82µM*,8.91µM*,-10.5%,3.16µM*,8.91µM*
O=C(CNS(=O)(=O)c1ccccc1)N/N=C/c1ccc(O)cc1,2.8%,-13.5%,15.1%,-14.8%,-5.3%,10.7%
COc1ccc(Cl)cc1CNCCSc1nnnn1-c1ccccc1,.,3.0%,93.6%,.,1.3%,-4.0%[59 µM]
Cc1c(Cl)ccc2sc(NC(=O)c3ccc(S(=O)(=O)N4CCCC4)cc3)nc12,.,-2.9%,32.9%[57 µM],.,5.1%,5.6%[59 µM]
COc1ccc(C2Nc3ccccc3C(=O)N2Cc2ccccc2)cc1COc1ccc(F)cc1 (centres undefined),.,-10.9%,.,.,.,.
CCOc1ccc(NC(=O)NNC(=O)c2ccc(CC)s2)cc1,2.5%,-34.4%,27.6%,-17.1%,-31.6%,.
CCn1c(C2CCN(S(=O)(=O)c3ccc(OC)cc3)CC2)n[nH]c1=S,17.8%,6.31µM*,7.7%,-15.6%,-18.8%,14.1µM*
Cc1c(NC(=O)Nc2cccc(C(F)(F)F)c2)sc2nc3n(c(=O)c12)CCC(C)CC3 (centres undefined),.,-4.7%,31.0%,.,1.6%,2.8%[59 µM]
SMILES,Sfp inh,JMJD2A Tudor,HP1b binding inh,PLK1 PBD inh,BAZ2B inh,G9a inh
CCOc1cc(C2C(C#N)=C(N)OC(C)=C2C(C)=O)c(Br)c(Br)c1OC(C)C (centres undefined),-8.9%,-22.2%,33.1%,-29.8%,-8.4%,?
COc1ccc(C(=O)c2cc3ccc(O)cc3oc2=O)cc1,5.2%,-15.3%,14.2%,-8.7%,1.3%,-1.0%
COc1ccc(Nc2nc(NCCN3CCOCC3)nc(Nc3ccc(OC)cc3)n2)cc1,-10.9%,?,-8.8%,4.2%,44.7µM*,?
Cc1ccc(Oc2ccc(C(=O)NCc3ccncc3)cc2)cc1,6.4%,-31.0%,27.2%,-6.5%,-17.1%,1.2%
C=CCSC1=C(C#N)C(c2ccc(C(C)C)cc2)CC(=O)N1 (centres undefined),44.7µM*,-29.1%,0.2%,-19.2%,-4.1%,44.7µM*
CN1C(=O)/C(=C/c2cn(CC(=O)NCc3ccco3)c3ccccc23)NC1=S,7.08µM*,.,.,.,?,.
Cc1cc2ccccn2c1C(=O)c1ccc(C#N)cc1,9.1%,-14.8%,-3.7%,-10.6%,?,?
COc1ccc([N+](=O)[O-])cc1NC(=O)CCN1CCN(C)CC1,12.1%,1.7%,19.6%,-2.3%,18.4%,11.3%[59 µM]
Cc1ccc(CN2CCCn3nc(C(=O)NCc4ccc(N(C)C)cc4)cc3C2=O)cc1,.,?,0.2%,.,?,14.1µM*
O=C(c1cc2ccccc2oc1=O)N(Cc1ccccc1F)C1CCS(=O)(=O)C1 (centres undefined),8.4%,0.7%,25.6%,-6.2%,-20.0%,16.4%
Cc1ccc(C)c(NC(=S)NCc2ccc3[nH]c4c(c3c2)CCCC4)c1,-6.9%,50.1µM*,?,-16.5%,31.6µM*,39.8µM*
Cc1cccc(NC(=O)CNCC(=O)Nc2cccc(C)c2C)c1C,9.5%,-5.0%,35.4%,3.6%,-13.7%,-11.1%[0.501 µM]
CCOc1cccc2sc(N(CCCN(C)C)C(=O)c3ccc(S(=O)(=O)N(C)c4ccccc4)cc3)nc12,?,?,-19.4%,5.1%,?,56.2µM*
N#C/C(=C/c1ccccc1[N+](=O)[O-])c1nc(C2CC2)cs1,1.0%,89.1µM*,?,2.4%,10µM*,?
Cc1cc(C)c2c(CN3CCCC3)cc(=O)oc2c1,.,.,.,-16.0%,.,.
CCn1cnc2c1c(=O)n(Cc1cccc(Br)c1)c(=O)n2Cc1ccccc1,-5.6%,70.8µM*,19.4%,?,-0.5%,-7.7%[59 µM]
CCn1c(C)c(C2=CCN(S(=O)(=O)c3ccccc3)CC2)c2ccccc21,-13.6%,?,?,3.7%,?,39.8µM*
O=C(N/N=C/c1cccc([N+](=O)[O-])c1)C1COc2ccccc2O1 (centres undefined),-1.6%,0.0%[11.4 µM],24.9%,-29.5%,10.0%,-37.4%
